The list is not random: actives were taken first. Their share in the collection is about 9.2%.
HTT aggregate: qHTS Multiplex Assay to Identify Dual Action Probes in a Cell Model of Huntington: Aggregate Formation (GFP) | PC12 HttQ103-GFP aggregates, Acumen cytometry, 40 h | Potency, µM (top dose mostly 46.1 µM), for inactives: top-dose activity change, negative = inhibition, usual class: inhibitors | 1.1% of 220,000 active; active = well fitted curve in the direction sought with a large enough effect; inconclusive = small, poorly fitted or top-dose-only effect, or another doubt; inactive = no such curve, though single readings can be large; an effect the other way counts as inactive or inconclusive; also: % is scaled to controls: 0 for no effect and ±100 for the full control effect; nearly all actives have a fitted effect of over 60% in size
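PC12 cells with ecdysone-inducible HTT exon1 Q103-GFP, induced by 100 nM tebufenozide, given compounds in a concentration series. GFP aggregates (1–25 um, 6 SD above background) counted in lysates by laser-scanning cytometry, 488 nm excitation.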
JMJD2E inh: qHTS Assay for Inhibitors of Human Jumonji Domain Containing 2E (JMJD2E). JMJD2E catalytic domain, FDH-coupled NADH fluorescence (FDH is formaldehyde dehydrogenase). Potency, µM (series often up to 57.1 µM), for the others: at the highest dose activity change, negative = inhibition, hits mostly inhibitors. 1.6% of 230,000 active;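 also: 0% = wells with enzyme and -100% = buffer wells without enzyme; nearly all actives have a fitted effect of over 50% in size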
Lamin A splicing: qHTS Assay for Modulators of Lamin A Splicing | Potency, µM (top dose mostly 46.1 µM), for inactives: at the top dose ratio change, negative = inhibition, actives largely listed as inhibitors | HeLa LMNA splicing GFP/RFP minigene ratio, 48 h | 0.01% of 200,000 active | AID 1487, 2009; active = well fitted inhibition curve with a large enough effect in the signal ratio, with a control signal flat, not every such curve was filed as active; inconclusive = small, poorly fitted or top-dose-only effect, or effect the other way, or a change in a side signal; the % refers to the signal ratio; also: % is scaled to controls: 0 for no effect and ±100 for the full control effect
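S3 HeLa cells stably expressing lamin A-EGFP splicing minigene plus DsRed2, 600 cells/well, 48 h compound exposure at 37C. Laser-scanning cytometry; analysed as GFP (500-530 nm)/RFP (575-640 nm) total intensity ratio; 0.5% DMSO vehicle.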
HTT ATP protect: qHTS Multiplex Assay to Identify Dual Action Probes in a Cell Model of Huntington: Cytoprotection (ATP); AID 1471, 2008; Potency, µM (titrated, usually from 56.4 µM), for the others: cytoprotection (ATP increase), hits mostly activators; PC12 HTT-Q103 induced, cytoprotection, ATP luminescence, 40 h; 0.14% of 230,000 active; active = well fitted curve in the direction sought with a large enough effect; inconclusive = small, poorly fitted or top-dose-only effect, or another doubt; inactive = no such curve, though single readings can be large; an effect the other way counts as inactive or inconclusive; also: % of control where 0% means no effect; nearly all actives have a fitted effect of over 45% in size
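Compounds added alongside 100 nM tebufenozide, which induces toxic Q103 huntingtin exon 1-GFP in stable PC12 cells; surviving cells quantified by luminescent ATP measurement. Medium: phenol red-free DMEM, 5% equine and 5% calf serum.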
ALDH1A1 inh: qHTS Assay for Inhibitors of Aldehyde Dehydrogenase 1 (ALDH1A1). Aldehyde dehydrogenase 1A1 (Homo sapiens), P00352. Purified ALDH1A1, NADH fluorescence, propionaldehyde substrate. Potency, µM (doses to about 75.3 µM), for the others: top-dose activity, negative = inhibition, usual class: inhibitors. 7.3% of 220,000 active. AID 1030, 2008;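 also: plate controls were no enzyme wells and a reference inhibitor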
Target sequence (P00352 whole entry, looked up): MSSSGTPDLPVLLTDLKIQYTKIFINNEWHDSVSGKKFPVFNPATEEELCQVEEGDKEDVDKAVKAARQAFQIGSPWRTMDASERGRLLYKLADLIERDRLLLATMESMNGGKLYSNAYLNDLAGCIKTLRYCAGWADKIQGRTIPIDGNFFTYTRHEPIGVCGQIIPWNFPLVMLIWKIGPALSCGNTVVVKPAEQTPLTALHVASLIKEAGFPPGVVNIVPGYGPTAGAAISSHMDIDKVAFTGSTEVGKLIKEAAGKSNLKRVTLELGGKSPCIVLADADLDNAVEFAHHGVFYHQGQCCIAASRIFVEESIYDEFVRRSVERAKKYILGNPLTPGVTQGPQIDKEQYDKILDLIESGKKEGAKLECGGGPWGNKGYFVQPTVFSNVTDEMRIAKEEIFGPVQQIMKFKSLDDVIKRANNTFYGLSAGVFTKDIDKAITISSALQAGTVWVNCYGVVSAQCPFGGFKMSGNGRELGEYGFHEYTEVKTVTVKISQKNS
HPGD block: qHTS Assay for Inhibitors of HPGD (15-Hydroxyprostaglandin Dehydrogenase) | Potency, µM, inactives show at the highest dose activity change, negative = inhibition, usual class: inhibitors | AID 894, 2007 | purified HPGD, NADH fluorescence kinetic, PGE2 substrate | 4.3% of 150,000 active; also: % is scaled to controls: 0 for no effect and ±100 for the full control effect
Target sequence (P15428 whole entry, looked up): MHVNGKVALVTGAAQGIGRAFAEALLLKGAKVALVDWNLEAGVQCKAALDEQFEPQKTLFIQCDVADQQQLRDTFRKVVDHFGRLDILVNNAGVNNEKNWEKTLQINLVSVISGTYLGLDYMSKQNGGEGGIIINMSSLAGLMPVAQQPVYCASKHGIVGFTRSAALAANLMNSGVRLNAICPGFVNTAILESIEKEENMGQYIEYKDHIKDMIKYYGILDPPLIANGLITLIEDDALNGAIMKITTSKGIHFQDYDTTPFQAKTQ
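NADH formation kinetics: reaction with 30 uM PGE2 and 1 mM NAD+ (final), 20 nM enzyme, Tris-HCl pH 8 with Tween 20, after 15 min compound preincubation at room temperature. Fluorescence change, last versus first of five reads.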
Starred values were filed as active, the others as inactive; i = inactive; ? = inconclusive; nt = no result given; [ ] = remark or other dose. Unless noted, calls follow the shape of the dose curve; as a rule, active = well fitted inhibition curve with a large enough effect (not every such curve was filed as active); inconclusive = small, poorly fitted or top-dose-only effect, or another doubt; inactive = no such curve, though single readings can be large or run the other way. Potency is read from the fitted curve at half-maximal effect.

SMILES	HTT aggregate	JMJD2E inh	Lamin A splicing	HTT ATP protect	ALDH1A1 inh	HPGD block
CC12CCC(C(=O)N3CCC(Cc4ccccc4)CC3)(C(=O)C1=O)C2(C)C (stereo not given)	-8%	-4%	?	nt	?	nt
Cc1nc2ccccc2nc1SCC(=O)c1ccccc1	?	-10%	?	7%[10 µM]	22µM*	-19%
Fc1cc(F)c(F)c(SCCc2ccncc2)c1F	-5%	?	?	-22%	7.9µM*	?
O=[N+]([O-])c1ccccc1NC(=S)N/N=C/c1ccc(O)c(O)c1	?	25µM*	nt	-77%	-10%	nt
Cn1c(C(=O)N2CCN(c3ncccn3)CC2)cc2c(=O)n(C)c3ccccc3c21	1%	-7%	4%	-7%	-6%	-17%
C=CC[N+]1([C@H]2C[C@H]3[C@@H]4CC[C@H]5C[C@H](O)[C@@H](N6CCOCC6)C[C@]5(C)[C@H]4CC[C@]3(C)[C@H]2OC(C)=O)CCCC1	-5%	nt	nt	-5%	nt	nt
COc1ccc(N(CC(=O)Nc2ccccc2C(=O)NCc2ccco2)S(C)(=O)=O)cc1	4%	-2%	6%	-13%	11µM*	-11%
CCc1ccc(S(=O)(=O)NCc2nc3cccnc3n2Cc2cccc(OC)c2)cc1	nt	nt	-11%[46 µM]	nt	nt	nt
COc1ccc(OCC(=O)Sc2ccc(C)cc2)cc1	6%	5%	12%	6%	?	14µM*
C=CCOc1ccc(CNc2nccs2)cc1OCC	-2%	?	1%	31%[10 µM]	?	-19%
COc1ccc(C(=O)NCc2nnc(SCC(=O)N3CCc4ccccc43)o2)cc1OC	2%	6%	-17%	9%	-1%	-2%
COc1ccccc1NC(=O)c1ccc(-c2ccc(Br)cc2)o1	8%	i	-20%	-23%	?	?
CC(=O)OC[C@@H]1O[C@H](CCO/N=C\[C@@H](C)[C@H](OCc2ccccc2)C(C)C)C=C[C@@H]1OC(C)=O	nt	nt	nt	-13%[10 µM]	8%[13.5 µM]	nt
Cc1ccc(NC(=O)c2cc(N3C(=O)C=CC3=O)ccc2N2CCOCC2)cc1Cl	?	-1%	?	nt	0.25µM*	1.3µM*
CN1CCN(c2nc(-c3ccc(Br)cc3)nnc2-c2ccccc2)CC1	7%	1%	?	-43%	22µM*	-12%
O=C(/C=C/c1ccccc1)Nc1cccc(S(=O)(=O)Nc2ccccc2F)c1	9%	-16%	?	29%[10 µM]	0.79µM*	2µM*
COC(=O)Cc1[nH]nc2c1C1(C(=O)N(Cc3ccccc3)c3ccccc31)C(C#N)=C(N)O2 (stereo not given)	-28%	10%	19%	-7%	20µM*	-1%
Cc1cc(C)cc(-n2c(C)cc(/C=N/NC(=O)CSc3ncccn3)c2C)c1	-5%	-26%	?	-26%	28µM*	-15%
c1nc(N2CCOCC2)c2c3c(sc2n1)CCCC3	?	-16%	6%	13%[1.9 µM]	6%	-7%
CC1CCCN(C(=O)c2ccc3c(=O)n(Cc4ccc5c(c4)OCO5)c(=S)[nH]c3c2)C1 (stereo not given)	-19%	-1%	?	-28%	10µM*	5µM*
CC1(C)CC(=O)C2=C(C1)OC(c1ccc(O)cc1)C(C#N)=C2N (stereo not given)	9%	2%	?	nt	1.1µM*	-19%
CC(C)[C@H](Nc1ccc(S(=O)(=O)N2CCOCC2)cc1[N+](=O)[O-])C(=O)OCC(N)=O	9%	5%	2%	2%[10 µM]	18µM*	-2%
Cc1ccc(S(=O)(=O)N(CC(=O)NCCSCc2ccco2)c2ccc(F)cc2)cc1	-8%	-2%	nt	-13%	28µM*	nt
CCCCNC(=O)CSc1nc2cc3c(cc2c(=O)n1CCCCCC(=O)NCc1ccc(OC)cc1)OCO3	nt	nt	-9%[46 µM]	nt	nt	nt
Cn1ncc(Br)c1C(=O)OCC(=O)Nc1nc(-c2ccccc2)cs1	-7%	5%	6%	12%[10 µM]	4%	-18%
SMILES	HTT aggregate	JMJD2E inh	Lamin A splicing	HTT ATP protect	ALDH1A1 inh	HPGD block
Cc1ccc([N+](=O)[O-])cc1NC(=S)NC(=O)C(C)(C)C	14%	2%	2%	-26%	4.5µM*	7.1µM*
c1cncc(-c2cc(-c3cc(-c4cccnc4)n[nH]3)[nH]n2)c1	nt	nt	nt	0%[10 µM]	25%[13.5 µM]	-9%
CCOC(=O)c1ccc(NC(=O)CSc2ccc3ccccc3n2)cc1	nt	nt	-11%[46 µM]	nt	nt	nt
COCCOC(=O)c1c(C)n(C)c2ccc(OC(=O)C3CC3)cc12	0%	4%	3%	28%	10µM*	-16%
O=C(O)c1cccc(-n2cccc2/C=C\[N+](=O)[O-])c1	6%[9.22 µM]	14µM*	nt	6%[10 µM]	?	nt
CCN(CC)c1c([N+](=O)[O-])ncn1C	14%	3%	10%	5%	?	-9%
O=C(/C=C/c1ccccc1Cl)c1cccnc1	-4%	-3%	?	-15%	14µM*	28µM*
Cc1ccc(NC(=O)CN2C(=O)CCn3nc(-c4cccn4C)cc32)cc1	nt	nt	13%[46 µM]	nt	nt	nt
CC(C(=O)O)n1c(-c2ccn[nH]2)n[nH]c1=S (stereo not given)	-4%[9.22 µM]	-14%	nt	-2%[10 µM]	-3%	nt
CCOC(=O)c1c(NC(=O)c2ccccc2Br)sc2c1CCc1ccccc1-2	-17%	?	-6%	3%	?	14µM*
CC1(C)OC(=O)C(=CNc2ncccn2)C(=O)O1	3%	-2%	7%	5%	?	-7%
O=C(c1csc2ccccc12)n1cccn1	0%	-5%	-13%	-13%[0.074 µM]	11µM*	-10%
Cc1cc(C)n2cc(CSc3ncn[nH]3)nc2n1	2%	?	-4%[46 µM]	-30%	?	nt
CN1CCN(C(=S)c2ccc(-c3cccc(Cl)c3Cl)o2)CC1	-5%	0%	?	nt	?	22µM*
CC[n+]1ccccc1/C=C/c1ccc(N(C)C)cc1	2.8µM*	-13%	nt	-79%	?	nt
O=S(=O)(Cc1nc2ccccc2s1)c1ccccc1	-22%	4%	-4%	-16%[10 µM]	-6%	-6%

Screens: PubChem BioAssay, National Center for Advancing Translational Sciences (NCATS)
